# Bioassay records as filed in PubChem.
# D1 potentiator – potentiators of human D1 dopamine receptor; HEK293 TREx D1 cells, calcium flux, dopamine EC20 potentiation; 360,000 tested, 0.036% active; potentiation, % at 10 µM; AID 504651; P21728; in the data active = potentiation above about 30%
# D1 antagonist – blocks dopamine activation of the human D1 receptor; activity change, negative = inhibition, % at 10 µM; 360,000 tested, 3.2% active; AID 504652; HEK293 TREx D1 cells, calcium flux, dopamine EC80; stronger effect = lower value; P21728; in the data active = activity change below about -30%
#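 Kinetic fluorescence of a calcium dye serves as the read-out. D1-expressing Hek293 Trex cells, induced overnight at 30 C, are exposed to compound for 180 s before an EC80 dopamine addition, then read 180 s further.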
# D1 ag – agonists of human D1 dopamine receptor; activation, % at 2 µM; P21728; HEK293 T-REx D1 cells, calcium flux, agonist mode; AID 504660; 360,000 tested, 1% active
#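 Agonism was scored from calcium flux recorded over 180 s (1 read/s) after pintool compound addition, following a 10-cycle baseline. Cells were inducible force-coupled HEK293 TREx D1, plated overnight at 30 C and loaded with no-wash calcium dye.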
# TRHR ag – agonists of human TRH receptor; P34981; TRHR cells, calcium flux fluo-8, FDSS agonist mode; 360,000 tested, 0.18% active; AID 493084; activation, % at 2 µM
# Target sequence (P34981 whole entry, looked up): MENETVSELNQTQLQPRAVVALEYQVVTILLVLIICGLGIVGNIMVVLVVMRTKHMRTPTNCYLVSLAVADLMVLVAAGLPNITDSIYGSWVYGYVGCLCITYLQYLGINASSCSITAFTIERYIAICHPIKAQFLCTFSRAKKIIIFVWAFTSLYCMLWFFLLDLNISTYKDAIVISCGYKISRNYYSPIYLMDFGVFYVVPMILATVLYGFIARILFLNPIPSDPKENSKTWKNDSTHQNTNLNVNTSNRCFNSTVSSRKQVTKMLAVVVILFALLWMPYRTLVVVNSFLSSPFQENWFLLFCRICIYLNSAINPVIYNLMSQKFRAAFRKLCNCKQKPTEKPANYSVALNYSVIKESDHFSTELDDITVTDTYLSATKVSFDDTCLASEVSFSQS
#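 Fluo-8-loaded TRHR cells; 10 s baseline, compound added, kinetic Ca2+ fluorescence read 1/s, agonist mode.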
# TRHR PAM – allosterically enhances the human TRH receptor | enhancement, % at 2 µM | 360,000 tested, 0.66% active | P34981 | AID 493056 | TRHR cells, fluo-8 calcium fluorescence, EC20 TRH enhancement; in the data active = enhancement above about 30%
#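 Enhancer read-out: after compound pinning and an initial kinetic agonist-mode read, an EC20 of TRH (10 nM final) was injected and fluo-8 calcium signal (Ex 480/Em 530) followed at 1 s/cycle for 100 cycles in TRHR-expressing cells.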
# A number is an active result; i = inactive; nt = no result shown; ! = not confirmed by another sample. An excerpt weighted towards active compounds, which were near 4.7% of everything screened. Rule as the data show it, unless noted: active = activation above about 30%; inactive = the rest.
SMILES,D1 potentiator,D1 antagonist,D1 ag,TRHR ag,TRHR PAM
CCCOc1ccc(C(=O)N2CCCc3ccccc32)cc1,i,-45,i,i,i
COc1ccc(CC(=O)NCc2ccc3c(c2)CCN3C(=O)c2ccccc2)cc1OC,i,i,i,i,i
COCCNc1nc2c(c(=O)n(C)c(=O)n2C)n1Cc1cccc(C)c1,i,-50,i,i,i
O=C(C[n+]1cc(-c2ccc(Cl)cc2)n2c1CCC2)N1c2ccccc2Sc2ccccc21,i,i,i,i,i
Cc1ccc(/C=N/NC(=S)N2CCOCC2)cc1,i,i,i,i,i
O=C(CCn1ccc2cc(S(=O)(=O)N3CCCC3)ccc21)NCc1cccc(F)c1,i,-33!,i,i,i
Cc1cc2oc(C(=O)N(Cc3ccccc3)c3ccccn3)cc(=O)c2cc1Cl,i,i,i,i,i
CC(=O)Nc1ccc(S(=O)(=O)N2CCN(Cc3cccs3)CC2)cc1,i,-39,i,i,i
COc1ccc(/C=N/N=C2\CC3CCC2(C)C3(C)C)cc1O (centres undefined),i,i,i,i,i
COc1ccc(-c2cc(C(=O)NCCc3ccc(OC)c(OC)c3)c3ccccc3n2)cc1,i,i,i,i,i
CCCCCC(=O)NNC(=O)c1c(O)c2ccccc2n(CC)c1=O,i,i,i,i,i
CN(C)S(=O)(=O)c1ccc(C(=O)NCCS(=O)(=O)N2CCN(c3ccc(F)cc3)CC2)cc1,i,i,i,i,i
O=C(Nc1cccc(Br)c1)c1ccc(Cl)c(S(=O)(=O)N2CCOCC2)c1,i,i,i,i,i
CC(C)NS(=O)(=O)c1ccc(NC(=O)C(C)OC(=O)CCCOc2ccccc2)cc1 (centres undefined),i,i,i,i,30
O=C(Cn1c(-c2cccs2)cc2ccccc21)NCCCN1CCN(c2ccccc2F)CC1,i,-62,i,i,i
COc1cccc(CCNC(=O)c2cnc3sc(N4CCCC4)nn3c2=O)c1,i,i,i,i,i
COc1ccccc1C(=O)NNC(=S)NC(=O)c1sc2ccccc2c1Cl,i,i,213,i,i
S=C(NCc1ccncc1)Nc1ccc(Cl)c(Cl)c1,i,-35.7,i,i,i
COC(=O)CSc1nc2sc3c(c2c(=O)n1-c1ccccc1)C(C)CCC3 (centres undefined),i,i,i,i,i
Cc1ccc(N2CCN(C(=O)CCS(=O)(=O)c3cc4c(cc3Cl)NC(=O)CO4)CC2)c(C)c1,i,i,i,i,i
COc1ccc(S(=O)(=O)NCCS(=O)(=O)N2CCN(c3ccccc3F)CC2)cc1,i,-38,i,i,i
O=C(c1ccc(F)cc1)C1CCN(C(=S)NCC2CCCO2)CC1 (centres undefined),i,-35.3,i,i,i
Cc1cc2c(cc1S(=O)(=O)N(C)CC(=O)Nc1ccc(C#N)cc1)OCC(=O)N2,i,-54.9,i,i,i
Cc1ccc(C(=O)c2oc3ccccc3c2NC(=O)c2cc(=O)c3ccccc3o2)cc1,i,i,i,i,i
Nc1c(C(=O)Nc2ccc(Cl)cc2F)sc2nc(-c3cccs3)ccc12,i,-38,i,i,i
SMILES,D1 potentiator,D1 antagonist,D1 ag,TRHR ag,TRHR PAM
O=C(Nc1ccc2c(c1)OCO2)C1CC(c2cccc(Br)c2)=NO1 (centres undefined),i,-38,i,i,i
O=C(COc1ccc(Cl)cc1)Nc1ncc([N+](=O)[O-])s1,i,-31.6,i,i,i
CC(C)(C)n1nnnc1C(c1ccncc1)N1CCN(C2CCCCC2)CC1 (centres undefined),i,i,i,i,i
CN(CCOc1ccc(Cl)cc1)C(=O)C1CCN(C(=O)c2ccc(F)cc2)CC1,i,-33,i,i,i
O=C(NCc1ccccc1F)C1CCN(c2nn3cc(-c4ccc(F)cc4)nc3s2)CC1,i,i,i,i,i
Cc1ccc2oc(-c3cc(NC(=O)c4oc5ccccc5c4C)ccc3Cl)nc2c1,i,i,i,i,i
Cc1nc2c(-c3ccc(F)cc3)c(C)nn2c(C)c1CCC(=O)NCc1ccc(F)cc1,i,i,i,i,i
OCC1(Cc2cccc(C(F)(F)F)c2)CCN(Cc2cc3ccccc3o2)CC1,i,i,i,i,i
Cc1ccc(CNC(=O)CN(c2cccc([N+](=O)[O-])c2)S(C)(=O)=O)cc1,i,-35,i,i,i
O=C(CN(C(=O)CNS(=O)(=O)c1ccc(F)cc1)c1ccc(F)cc1)NCc1ccco1,i,-32,i,i,i
Cc1ccn2c(=O)nc(SCC(=O)NCCc3ccccc3)nc2c1,i,i,i,i,i
Cc1cccc(NC(=S)NC2CC3CCC(C2)N3Cc2ccco2)c1 (centres undefined),i,-67.1,i,i,i
Cc1cc(/C=N/NC(=O)COc2cccc3cccnc23)c(C)n1-c1ccc(O)cc1,i,i,i,i,i
CCC(C)c1ccc(NC(=O)COC(=O)CCNC(=O)c2ccco2)cc1 (centres undefined),i,i,i,i,i
CCOc1ccc(OCC)c(NC(=O)c2cc(S(=O)(=O)N3CCCC3)cn2C)c1,i,i,i,i,i
Cc1cccc(NC(=S)NC2CC3CCCC(C2)N3CC(C)C)c1 (centres undefined),i,-58.9,i,i,i
CC1(c2cccc(Br)c2)NC(=O)N(CC(=O)Nc2ccc(F)cc2)C1=O (centres undefined),i,-31,i,i,i
CCOC(=O)c1cc(-c2ccc(F)cc2)n(CC(=O)NC2CCCCC2)c1C,i,i,i,i,i
COc1cc2[nH]c(=S)n(C3CC3)c(=O)c2cc1OC,i,-31,i,i,i
C/C(CC(=O)Nc1cccc(Cl)c1Cl)=N\NC(=O)c1ccccc1C,i,-43.1,i,i,i
COc1ccc2ccccc2c1-c1sc(Nc2ccccc2)n[n+]1-c1ccc(F)cc1,i,-40,37,i,i
COc1c(F)c(F)c(C(=O)Nc2c(C)cc(Br)cc2C)c(F)c1F,i,i,i,i,i
CC1CCN(C(=O)COc2cccc3c2CCN(C)C3=O)CC1,i,-32,i,i,i
O=C(CS(=O)(=O)c1cccc2nsnc12)NCc1ccc(Cl)cc1,i,i,i,i,i
CN(C)c1ccc(/C=C/c2nc3ccccc3c(=O)n2-c2ccc(C(=O)O)cc2)cc1,i,i,102,121,30
CCOc1ccc(-c2c(C)nn3c(C)c(C(=O)NCc4ccc(C)o4)cnc23)cc1OCC,i,-34,i,i,i
CCOC(=O)c1c(CSc2ccccc2)n(C)c2cc(Br)c(OCC(O)CNC(CO)(CO)CO)cc12 (centres undefined),i,-47,i,i,i
CCOC(=O)C1=C(C)OC(N)=C(C(=O)OCC)C1c1ccncc1 (centres undefined),i,i,i,i,i
